Assay results as given in PubChem BioAssay (EPA / NIEHS).
Several values for one entry are separate records, joined by “and”; a condition that tells them apart may be missing. Equal values may be shown once. Results filed as inconclusive are left out. Some compounds were tested as several samples or in several runs, with calls that do not always agree. Activity calls are given as the source filed them. Rule for the calls, unless noted: active = hit-call score of the fitted dose curve at least 0.9, where 1 is the maximum; inactive = score below 0.9.

Key:
[1] = BSK_BT_Bcell_Proliferation: Viability Assessment in the BioMAP Diversity Plus: BT Assay for B cell Proliferation (AID 2284227); settings: primary human B cells with PBMC
Procedure, shortened: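 Using a human primary B cell–PBMC co-culture, the assay measures total protein by sulforhodamine B absorbance as a gauge of proliferation after 72 h. Analysis followed the positive fitting direction with DMSO as baseline.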

[2] = read-out: Interleukin 6 (IL6), IL6 (gene 3569); assay: BSK_BT_xIL6: BioMAP Diversity Plus: BT Assay for Interleukin 6 (IL6) Biomarker Activity (AID 2284228); settings: primary human B cells with PBMC
Procedure, shortened: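 Human B cell/PBMC co-culture; secreted IL-6 quantified by Luminex xMAP 24 h after chemical dosing, fitted relative to DMSO. Parallel PBMC viability by Alamar Blue after 1 h pretreatment, 20 ng/mL SEB and TSST-1, 90 h incubation.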

[3] = read-out: Tumor necrosis factor (Homo sapiens) (UniProt P01375); assay: BSK_BT_xTNFa: BioMAP Diversity Plus: BT Assay for Tumor necrosis factor alpha (TNF-alpha) Biomarker Activity (AID 2284230); settings: primary human B cells with PBMC
Procedure, shortened: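 Endpoint derived in the positive direction versus DMSO vehicle. Cells: B cells together with PBMC, exposed 24 h before TNF-alpha in the medium was read on the Luminex xMAP platform.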

[4] = read-out: Vascular cell adhesion molecule 1 (VCAM1), VCAM1 (gene 7412); assay: BSK_MyoF_VCAM1: BioMAP Diversity Plus: MyoF Assay for Vascular cell adhesion molecule 1 (VCAM1) Biomarker Activity (AID 2284231); settings: primary human lung fibroblasts
Procedure, shortened: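 Primary human lung fibroblasts (BioMAP MyoF system) dosed with chemical, VCAM-1 measured by ELISA 24 hours later. Fitted in the positive direction against DMSO; parallel SRB staining assessed cytotoxicity.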

[5] = read-out: Collagen I, COL1A1 (gene 1277); assay: BSK_MyoF_CollagenI: BioMAP Diversity Plus: MyoF Assay for Collagen I Biomarker Activity (AID 2284238); settings: primary human lung fibroblasts
Procedure, shortened: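 Primary human lung fibroblasts (MyoF system) treated 24 h; Collagen I quantified by ELISA and fitted in positive direction against DMSO. Parallel SRB total-protein staining assessed overt cytotoxicity.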

[6] = read-out: Collagen III, COL3A1 (gene 1281); assay: BSK_MyoF_CollagenIII: BioMAP Diversity Plus: MyoF Assay for Collagen III Biomarker Activity (AID 2284239); settings: primary human lung fibroblasts
Procedure, shortened: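 Primary human lung fibroblasts (BioMAP MyoF system) exposed 24 h. Collagen III measured by ELISA; positive-direction fit relative to DMSO.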

[7] = CCTE_Mundy_HCI_hNP1_Casp3_7: CCTE's Caspase-Glo 3/7 Assay in human neuroprogenitor cells for Apoptosis, Mundy Lab (AID 2284240)
Procedure, shortened: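 Luminescent caspase-3/7 readout, 26.5 h post-dose, in human neural progenitor cells from WA09 embryonic stem cells. Cells grew 40–44 h at 37 °C, 5% CO2 before chemical addition. Activity analysed as signal increase over DMSO baseline.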

[8] = CCTE_Mundy_HCI_hNP1_CellTiter: CCTE's Cell Titer-Glo 2 Assay in human neuroprogenitor cells for Viability, Mundy Lab (AID 2284241; active = hit-call score of the fitted dose curve at least 0.9, where 1 is the maximum)
Procedure, shortened: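 Viability read as luminescent ATP content (CellTiter-Glo, 30 min room temperature) twenty-four hours after dosing, relative to DMSO. Cells: WA09-derived hNP1 neuroprogenitors on poly-L-ornithine/laminin, plated 40 to 44 hours before chemical.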

[9] = read-out: Interleukin 17F (IL17F), IL17F (gene 112744); assay: BSK_BT_xIL17F: BioMAP Diversity Plus: BT Assay for Interleukin 17F (IL17F) Biomarker Activity (AID 2284243); settings: primary human B cells with PBMC
Procedure, shortened: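 Human PBMC co-cultured with B cells, compound exposure 24 h; secreted IL-17F quantified by Luminex xMAP, referenced to DMSO control. PBMC viability measured in parallel by Alamar Blue reduction.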

[10] = read-out: Actin alpha 1 (ACTA1), ACTA1 (gene 58); assay: BSK_MyoF_ACTA1: BioMAP Diversity Plus: MyoF Assay for Actin alpha 1 (ACTA1) Biomarker Activity (AID 2284244); settings: primary human lung fibroblasts
Procedure, shortened: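 MyoF fibroblast system (human lung); a-SMA quantified via ELISA at 24 h; DMSO-normalised, gain-of-signal endpoint.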

[11] = read-out: Interleukin 2 (IL2), IL2 (gene 3558); assay: BSK_BT_xIL2: BioMAP Diversity Plus: BT Assay for Interleukin 2 (IL2) Biomarker Activity (AID 2284245); settings: primary human B cells with PBMC
Procedure, shortened: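 Co-cultures of primary human B cells and PBMC are treated with chemical and sampled at 24 h. IL-2 secretion is quantified by Luminex xMAP, with DMSO-treated wells as baseline.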

[12] = read-out: Basic fibroblast growth factor (bFGF), FGF2 (gene 2247); assay: BSK_MyoF_bFGF: BioMAP Diversity Plus: MyoF Assay for Basic fibroblast growth factor (bFGF) Biomarker Activity (AID 2284246); settings: primary human lung fibroblasts
Procedure, shortened: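 Fibroblasts from human lung, 24 h dosing. bFGF by ELISA; gain of signal over DMSO.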

[13] = read-out: Collagen IV, COL4A1 (gene 1282); assay: BSK_MyoF_CollagenIV: BioMAP Diversity Plus: MyoF Assay for Collagen IV Biomarker Activity (AID 2284247); settings: primary human lung fibroblasts
Procedure, shortened: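 Lung fibroblasts (human primary) treated with chemicals were assayed after 24 h for Collagen IV using an ELISA, with DMSO serving as negative control and baseline for a positive-direction fit.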

[14] = read-out: Monokine induced gamma interferon (MIG), CXCL9 (gene 4283); assay: BSK_KF3CT_MIG: BioMAP Diversity Plus: KF3CT Assay for Monokine induced gamma interferon (MIG) Biomarker Activity (AID 2284248); settings: primary human keratinocytes with fibroblasts
Procedure, shortened: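 Human keratinocyte–foreskin fibroblast co-culture; MIG measured by ELISA 24 h after chemical dosing, fitted upward versus DMSO. Cytotoxicity was assessed in parallel cultures by SRB total-protein staining read at 560 nm.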

[15] = read-out: Vascular cell adhesion molecule 1 (VCAM1), VCAM1 (gene 7412); assay: BSK_BF4T_VCAM1: BioMAP Diversity Plus: BF4T Assay for Vascular cell adhesion molecule 1 (VCAM1) Biomarker Activity (AID 2284249); settings: primary human bronchial epithelial cells with fibroblasts
Procedure, shortened: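 Cell-surface VCAM-1 quantified by ELISA after 24 h chemical exposure of human bronchial epithelial/dermal fibroblast co-cultures, with SRB staining in parallel wells for cytotoxicity; DMSO baseline, positive-direction fitting.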

[16] = read-out: Collagen I, COL1A1 (gene 1277); assay: BSK_hDFCGF_CollagenI: BioMAP Diversity Plus: hDFCGF Assay for Collagen I Biomarker Activity (AID 2284250); settings: primary human foreskin fibroblasts
Procedure, shortened: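 Readout: Collagen I by ELISA after 24 h compound treatment of primary human foreskin fibroblasts. Endpoint analysed for increases relative to DMSO; total protein by SRB in parallel wells flagged cytotoxicity.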

[17] = read-out: Plasminogen activator inhibitor-1 (PAI1), SERPINE1 (gene 5054); assay: BSK_KF3CT_PAI1: BioMAP Diversity Plus: KF3CT Assay for Plasminogen activator inhibitor-1 (PAI1) Biomarker Activity (AID 2284252); settings: primary human keratinocytes with fibroblasts
Procedure, shortened: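 In this co-culture of primary human keratinocytes and foreskin fibroblasts, PAI-1 was measured by ELISA at 24 h and fitted upward from DMSO.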

[18] = read-out: Monocyte Chemoattractant Protein-1 (MCP1), CCL2 (gene 6347); assay: BSK_IMphg_MCP1: BioMAP Diversity Plus: IMphg Assay for Monocyte Chemoattractant Protein-1 (MCP1) Biomarker Activity (AID 2284253); settings: primary human endothelial cells with macrophages
Procedure, shortened: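 ELISA readout of MCP-1 at 24 hours in IMphg co-cultures of venular endothelial cells and macrophages, normalised to DMSO; parallel cultures stained with sulforhodamine B for overt cytotoxicity.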

[19] = read-out: Interleukin 17A (IL17A), IL17A (gene 3605); assay: BSK_BT_xIL17A: BioMAP Diversity Plus: BT Assay for Interleukin 17A (IL17A) Biomarker Activity (AID 2284229); settings: primary human B cells with PBMC
Procedure, shortened: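 Co-culture of human B cells and PBMC, dosed for 24 h in 96-well format. Secreted IL-17A measured with Luminex xMAP; gain-direction fitting against DMSO as baseline.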

Measured: AC50

Tumor necrosis factor (Homo sapiens), sequence (P01375 whole entry, looked up): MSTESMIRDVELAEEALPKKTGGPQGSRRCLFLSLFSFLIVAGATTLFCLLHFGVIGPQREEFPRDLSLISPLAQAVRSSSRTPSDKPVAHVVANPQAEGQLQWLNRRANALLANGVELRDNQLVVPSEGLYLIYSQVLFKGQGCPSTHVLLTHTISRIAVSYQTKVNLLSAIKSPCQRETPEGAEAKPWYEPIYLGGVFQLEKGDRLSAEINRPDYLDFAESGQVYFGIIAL

OCCCC(F)(F)C(F)(F)C(F)(F)C(F)(F)C(F)(F)C(F)(F)C(F)(F)C(F)(F)F
inactive: [7] | [8] | [13] | [16]
active: [1] 43.8 µM and 31.8 µM | [2] 42.7 µM and 21.9 µM | [3] 37.1 µM and 37 µM | [4] 12.8 µM and 9.88 µM | [5] 13 µM and 10.9 µM | [6] 13.5 µM and 12.2 µM | [9] 22.4 µM and 19.1 µM | [10] 10.3 µM and 10.6 µM | [11] 43.4 µM and 46.9 µM | [12] 10.1 µM and 9.64 µM | [13] 7.39 µM | [14] 14.8 µM and 15.3 µM | [15] 13.9 µM and 16.8 µM | [17] 12.7 µM and 9.08 µM | [18] 18.5 µM and 21.1 µM

CNS(=O)(=O)C(F)(F)C(F)(F)C(F)(F)C(F)(F)C(F)(F)C(F)(F)C(F)(F)C(F)(F)F
inactive: [1] | [2] | [3] | [4] | [5] | [10] | [11] | [12] | [14] | [15] | [16] | [17] | [18]
active: [3] 44.9 µM | [9] 16.4 µM and 7.34 µM | [13] 2.71 µM and 3.58 µM | [17] 7.81 µM

NCC(F)(F)C(F)(F)C(F)(F)C(F)(F)C(F)(F)C(F)(F)C(F)(F)C(F)(F)F
not listed: [6] | [7] | [8]
inactive: all other assays above
